# High-throughput results (PubChem)
# Sampled rows, rich in hits. Any-hit rate of the full collection: about 1.8%.
# NALP1 yeast inh – blocks the NALP1 inflammasome reconstituted in yeast. S. cerevisiae NALP1/ASC/caspase-1 growth, X-gal OD620, 72 h. inhibition, % at 10 µM. 0.61% of 280,000 active; in the data active = inhibition mostly above about 24%, no sharp cut-off; inactive = mostly below about 32%
# NALP3 yeast inh – NALP3 inhibition in yeast; Yeast reconstituted NLRP3/ASC/caspase-1, beta-gal luminescence, 24 h; inhibition, % at 10 µM; 0.39% of 330,000 active;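 active = inhibition of 50% or more; inactive = inhibition below 50%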;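 also: plate controls were induced DMSO wells for no effect and uninduced yeast grown without galactose for full effect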
# PolyA inhibitor – inhibitors of polyadenylation in S. cerevisiae; S. cerevisiae SKY197-pL101 polyadenylation reporter, beta-gal luminescence; efflux-impaired pdr1/pdr3 knockout yeast; score 100 = 6 SD above DMSO; AID 1875; 0.02% of 300,000 active; activity score, % at 12 µM;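 active = lowest replicate activity score at least 50, where 100 means six control SD above control mean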;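 also: yeast exposed to compound for 9 h at 30 °C; higher score means more reporter readthrough which indicates perturbed polyadenylation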
# Mot1-301 SUMO – inhibitors of SUMOylation pathway: yeast Mot1-301 growth rescue. S. cerevisiae Mot1-301 growth rescue, ATP luminescence, 38.5C; percent above DMSO median, 100 means doubled. growth rescue, % at 18.8 µM. 1% of 320,000 active. AID 2716;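 active = every valid replicate shows activation above 250% relative to neutral control wells; inactive = the rest, any valid replicate at or below 250%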;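 also: OY570 slx delta 5 strain wells were the positive control but not used for scaling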
# Mot1 SUMO dose – yeast SUMO pathway inhibition in dose response; shares compounds with Mot1-301 SUMO; S. cerevisiae Mot1-301 galactose growth, ATP luminescence, 24 h; -100 = growth of slx-deleted rescue strain; growth activity, percent, % at 42 µM; 2,300 tested, under 10 active;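 active = Signal drops as the depositor expects, and the fitted half-maximal dose is no more than ten times the top valid tested dose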;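 also: more negative values mean stronger growth rescue toward the control strain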
# * marks the source's active call; other numbers are inactive results; x = not tested or not shown; + = active, no number; [ ] = remark or other dose.
SMILES,NALP1 yeast inh,NALP3 yeast inh,PolyA inhibitor,Mot1-301 SUMO,Mot1 SUMO dose
COc1cccc(NC(=O)CNC(=O)c2ccc(C)cc2)c1,1.1,-5.7,20.8,499.1*,-0.4
CCN(C(=O)COC(=O)c1c(-c2ccccc2)noc1C)c1c(N)n(Cc2ccccc2)c(=O)[nH]c1=O,4.0,6.0,10.0,413.4*,-0.3
CCOC(=O)c1cc(C#N)c(Oc2ccccc2OC)nc1-c1ccccc1,3.2,16.8,-34.6,+,0.4
Cc1cccc(OCC(=O)NS(=O)(=O)c2ccc(Br)cc2)c1,4.2,2.0,8.7,379.1,x
CCCNc1nc2c(c(=O)[nH]c(=O)n2C)n1CCOc1ccccc1,3.2,18.3,0.6,264.7,x
CCOC(=O)c1oc2ccccc2c1COC(=O)CNC(=O)c1cccc(C)c1,-7.2,6.3,-5.6,984.1*,0.1
O=C(O)CCC(=O)N1N=C(c2c(-c3ccccc3)c3cc(Cl)ccc3[nH]c2=O)CC1c1ccco1 (stereo unspecified),-2.3,-8.3,-9.2,376.9*,0.0
O=C(O)CCC(=O)Nc1cccc(-c2nnc(-c3ccccc3)o2)c1,21.6,25.2,-5.1,112.0,x
CCn1c(SC(=O)NC2CCCCC2)nnc1-c1cccs1,18.3,10.8,-56.5,525.4*,-0.2
COc1ccc(NC(=O)CN2CCN(S(=O)(=O)c3cccs3)CC2)cc1Cl,x,12.1,x,-11.9,x
COCCNC(=O)C(NC(=O)C1CCCCC1)C12CC3CC(CC(C3)C1)C2 (stereo unspecified),20.3,16.3,15.5,-8.9,x
CC(=O)Nc1cccc(OCC(=O)NS(=O)(=O)c2ccc(C)cc2)c1,9.1,-12.7,-3.6,845.9*,-0.6
NC(N)=NS(=O)(=O)c1ccc(N)cc1,21.7,20.5,16.4,4.1,x
COc1ccc(S(=O)(=O)NCCSCc2ccc(Cl)cc2)cc1NC(C)=O,x,4.4,x,x,x
O=C(Nc1ccccc1N1CCOCC1)c1cc(Cl)c2c(c1)OCO2,x,25.4,x,0.8,x
CCCN(CC1CC1)C(=O)COc1ccccc1C(=O)NCc1ccccc1,39.8,11.1,10.4,801.6*,0.7
O=C(/C=C/c1ccco1)N1CCN(S(=O)(=O)c2cccs2)CC1,-8.2,-15.1,-18.1,352.6,x
COc1ccc(CN(C(=O)c2ccc(CN3CCOCC3)o2)C(C(=O)NCC2CCCO2)c2ccc(F)cc2)cc1 (stereo unspecified),2.2,20.5,8.9,-12.2,x
CCc1nccn1S(=O)(=O)c1cc(OC)ccc1OC,17.9,5.9,-1.3,499.2*,0.5
CC(=O)Nc1sc2c(c1C(c1ccc(F)cc1)N1CCOCC1)CCCC2 (stereo unspecified),-5.4,18.4,-2.4,385.2*,-0.3
Cc1ccc(-c2nnc(N(C)C(=O)c3cccnc3)s2)cn1,-7.8,6.3,-4.7,40.6,x
CCOc1cc(/C=C2\NC(=O)NC2=O)ccc1OC(C)C(=O)O (stereo unspecified),-1.9,-0.4,-14.7,513.8*,0.8
O=S(=O)(Nc1cccc2cn[nH]c12)c1ccc(F)cc1,0.8,18.6,-8.6,790.1*,0.9
COCC(C)N1CCC(Oc2cccc(C(=O)NCCc3ccccc3)c2)CC1 (stereo unspecified),15.9,8.2,8.2,-8.8,x
CC(C)CC(NC(=O)C(CC(C)C)NC(=O)OC(C)(C)C)C(N)=O (stereo unspecified),-45.5,1.9,17.7,6.8,x
SMILES,NALP1 yeast inh,NALP3 yeast inh,PolyA inhibitor,Mot1-301 SUMO,Mot1 SUMO dose
O=C(O)c1cn(Cc2ccccn2)c(=O)c2ccccc12,6.4,4.6,13.8,+,0.0
Cc1nc2ccc(NC(=O)c3ccc(=O)[nH]c3)cc2s1,13.5,-15.3,-3.0,-22.9,x
O=C(CCN1CCc2ccccc2C1)Nc1ccc2c(c1)OCO2,28.3,18.0,1.8,836.4*,-0.5
CN(C)CC/C=C1/c2ccccc2Sc2c(O)cc(Cl)cc21,22.7,19.3,-0.6,1.7,x
O=C(CSc1nnc(-c2ccc(Br)cc2)o1)Nc1cccc(C(=O)O)c1,4.2,13.6,0.7,-22.5,x
CCn1c(CCNC(=O)c2ccc(OC)c(OC)c2)nc2ccccc21,-6.6,5.2,1.5,-5.4,x
COc1cc([N+](=O)[O-])cc(/C=N/NC(=O)c2cc(C)nc3ccccc23)c1O,17.0,8.2,-3.5,758.0*,1.0
